# Test results: PubChem BioAssay (NCATS)
# Results filed as inconclusive are left out. Calls of active or inactive are those of the source. Unless noted, the call rests on the fitted dose curve; in most records, active means well fitted curve in the direction sought with a large enough effect; inconclusive means small, poorly fitted or top-dose-only effect, or another doubt; inactive means no such curve, though single readings can be large; an effect the other way counts as inactive or inconclusive.
# How the values were obtained:
# [1] = molecular target: Estrogen receptor (Homo sapiens) (UniProt P03372); assay: qHTS assay for small molecule antagonists of estrogen receptor alpha signaling (AID 588513; active means well fitted curve in the direction sought with a large enough effect in the signal ratio, with a control signal flat, not every such curve was filed as active; the % refers to the signal ratio; further: on the % scale 0 is the no-effect control and ±100 the full control effect)
# Outline: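 Beta-lactamase reporter, antagonist mode, HEK 293 GripTite cells; 0.5nM E2 stimulus, 18 h, 37 C; CCF4 dye 2 h RT; fluorescence. IC50 and efficacy from Hill fits, normalized to E2 and DMSO.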
# [2] = molecular target: Estrogen receptor (Homo sapiens) (UniProt P03372); assay: qHTS assay for small molecule agonists of estrogen receptor alpha signaling (AID 588514; calls by dose curve; further: nearly all actives have a fitted effect of over 70% in size; further: potency means the concentration at half of the fitted maximal effect;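 on activation: 0% = vehicle only and 100% = reference agonist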)
# Outline: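 Read-out: CCF4 fluorescence from a beta-lactamase reporter in ER-alpha-UAS-bla HEK 293 cells after 18 hrs of compound exposure at 37 C. Normalized to 20 nM 17-beta-estradiol (100%) and DMSO (0%).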
# [3] = qHTS assay for small molecule antagonists of peroxisome proliferator-activated receptor delta signaling (AID 588535; active means well fitted inhibition curve with a large enough effect in the signal ratio, with a control signal flat, not every such curve was filed as active; the % refers to the signal ratio;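 on max response: cells co-treated with a PPAR-delta agonist as stimulator during compound exposure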); conditions: HEK293T PPARd-UAS-bla, beta-lactamase FRET ratio, 18 h; 460 nm channel
# Outline: (§1)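 Beta-lactamase reporter read-out (405 nm excitation, 460/530 nm emission) after CCF4 loading for 2 hrs at RT. HEK293T PPAR-delta-UAS-bla cells, 2% charcoal/dextran FBS, compounds for 18 hrs at 37 C. Hill fit gave IC50 and efficacy.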
# [4] = molecular target: Peroxisome proliferator-activated receptor delta (Homo sapiens) (UniProt Q03181); assay: as above
# Outline: as §1
# [5] = molecular target: Vitamin D3 receptor (Homo sapiens) (UniProt P11473); assay: qHTS assay for small molecule agonists of vitamin D receptor signaling (AID 588543; calls by dose curve;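 further: 0% = DMSO basal and 100% = reference agonist control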)
# Outline: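 β-lactamase reporter, VDR-UAS-bla HEK293T, agonist mode. Cells plated 5 h at 37 °C, compound titration 16 h at 37 °C, CCF4 dye 2 h RT, ratio 460/530 nm. Hill fit → EC50, efficacy vs 50 nM 1α,25-(OH)2D3.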
# [6] = qHTS assay for small molecule agonists of retinoid X receptor alpha signaling (AID 588544; calls by dose curve;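 on activation: 0% = DMSO basal wells and 100% = reference agonist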); conditions: HEK293T RXRa-UAS-bla, beta-lactamase reporter, 18 h; 530 nm emission
# [7] = molecular target: Retinoic acid receptor RXR-alpha (Homo sapiens) (UniProt P19793); assay: as above
# [8] = qHTS assay for small molecule antagonists of retinoid X receptor alpha signaling (AID 588546; active means well fitted inhibition curve with a large enough effect in the signal ratio, with a control signal flat, not every such curve was filed as active; the % refers to the signal ratio;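 further: cells stimulated with 9-cis-retinoic acid as agonist; on the % scale 0 is the no-effect control and ±100 the full control effect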); conditions: HEK293T RXRa-UAS-bla, beta-lactamase ratio, antagonist mode; measured here: W530 green channel, cytotoxicity proxy
# Outline: (§2)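 Beta-lactamase reporter inhibition, read as CCF4 fluorescence ratio (ex 405, em 460/530 nm) after 2 h at RT. HEK293T UAS-bla cells, 2500/well, were stimulated with 9-cis-RA at 500 or 100 nM final alongside test compound for 18 h at 37 C.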
# [9] = molecular target: Retinoic acid receptor RXR-alpha (Homo sapiens) (UniProt P19793); assay: as above; conditions: HEK293T RXRa-UAS-bla, beta-lactamase ratio, antagonist mode
# Outline: as §2
# [10] = qHTS assay for small molecule activators of the nuclear factor-kappa B (NF-kB) signaling pathway (AID 651749; active means well fitted activation curve with a large enough effect in the signal ratio; the % refers to the signal ratio; further: series mostly up to about 77 µM; % of control where 0% means no effect); conditions: NF-kB-bla ME-180 cells, beta-lactamase FRET ratio, 16 h; activation: stronger effect = higher value
# Outline: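 NF-kB-bla ME-180 cells, 2,000/well; 23 nL compound or DMSO pinned; 16 hr, 37C/5% CO2; beta-lactamase FRET read-out.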
# [11] = qHTS assay for environmental chemicals that activate the Aryl hydrocarbon Receptor (AhR) signaling pathway (AID 651777); conditions: 1A2-DRE human hepatoma cells, luciferase, 24 h; activation: stronger effect = higher value; further: % of control where 0% means no effect; nearly all actives have a fitted effect of over 15% in size
# Outline: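 Following a 24 hr incubation with test chemicals at 37 C and 5% CO2, 1A2-DRE human hepatoma cells received One-Glo reagent; after 30 min at room temperature, luciferase output reflected CYP1A2 induction via AhR.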
# [12] = molecular target: Peroxisome proliferator-activated receptor alpha (Homo sapiens) (UniProt Q07869); assay: qHTS assay for small molecule agonists of the peroxisome proliferator-activated receptor alpha (PPARalpha) signaling pathway (AID 651778); conditions: PathHunter PPARalpha complementation, chemiluminescence, 6 h; max response: stronger effect = higher value; further: % of control where 0% means no effect
# Outline: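 Enzyme-fragment complementation assay in which ligand-bound PPARalpha translocates and forms an active enzyme that generates chemiluminescence. Cells were plated overnight, exposed to compound for 6 hr at 37 C, and then given detection reagent for 60 min at room temperature.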
# [13] = qHTS assay for cell viability of HEK293 cells (AID 743288); conditions: ATP luminescence (CellTiter-Glo), 18 h; max response: stronger effect = lower value; further: nearly all actives have a fitted effect of over 50% in size; further: potency means the concentration at half of the fitted maximal effect; on max response: on the % scale 0 is the no-effect control and ±100 the full control effect
# Outline: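 ATP luminescence (CellTiter-Glo) reports metabolically competent cell number after parental HEK293 cells, 2,000/well, were treated with DMSO-dissolved compounds for 18 h at 37 C; reagent incubation 30 min, room temperature.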
# [14] = molecular target: Nuclear receptor subfamily 1 group I member 2 (Rattus norvegicus) (UniProt Q9R1A7); assay: qHTS assay for small molecule activators of the rat pregnane X receptor (rPXR) signaling pathway (AID 651751; call rule not given here; further: 0% is about no effect); conditions: rPXR reporter cells, luciferase (One-Glo), 24 h
# [15] = qHTS assay for small molecule activators of the human pregnane X receptor (PXR) signaling pathway (AID 720659; call rule not given here; further: 0% is about no effect)
# [16] = qHTS assay for small molecule activators of the p53 signaling pathway (AID 651743; active means well fitted activation curve with a large enough effect in the signal ratio, not every such curve was filed as active; the % refers to the signal ratio; further: series mostly up to about 92 µM; % of control where 0% means no effect); conditions: HCT-116 p53RE-bla, beta-lactamase FRET ratio, 16 h; activation: stronger effect = higher value
# Outline: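 Reporter: beta-lactamase driven by p53 response elements, stably integrated in HCT-116 cells. Cells seeded at 4,000/well, 5 h preincubation, compound (DMSO) 16 h at 37 C; B/G FRET substrate 2 h RT; fluorescence intensity read.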
# [17] = qHTS assay for small molecule agonists of the antioxidant response element (ARE) signaling pathway measured by Nrf2-dependant transcriptional activity - cell viability counter screen (AID 720653; active means well fitted curve in the direction sought with a large enough effect in the repeat runs; an effect the other way counts as inactive or inconclusive; further: potency means the concentration at half of the fitted maximal effect; on max response: on the % scale 0 is the no-effect control and ±100 the full control effect); conditions: ARE-bla HepG2 viability, CellTiter-Glo ATP luminescence, 16 h; max response: stronger effect = lower value
# Outline: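 ARE-bla HepG2 cells treated with compounds for 16 h at 37C; this counter screen measures viability as intracellular ATP by CellTiter-Glo luminescence after 30 min at room temperature.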
# [18] = qHTS assay for cell viability of the p53RE-bla HCT-116 cell line (AID 743292); further: on the % scale 0 is the no-effect control and ±100 the full control effect; nearly all actives have a fitted effect of over 55% in size
# Outline: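 After plating at 4,000 cells per well and a 5 h rest at 37 C, HCT-116 cells carrying p53RE-bla received test chemicals in DMSO. Sixteen hours later at 37 C, CellTiter-Glo was added and luminescence recorded following 30 min at room temperature.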
# Chain of Retinoic acid receptor RXR-alpha (Homo sapiens) (P19793 whole entry, looked up): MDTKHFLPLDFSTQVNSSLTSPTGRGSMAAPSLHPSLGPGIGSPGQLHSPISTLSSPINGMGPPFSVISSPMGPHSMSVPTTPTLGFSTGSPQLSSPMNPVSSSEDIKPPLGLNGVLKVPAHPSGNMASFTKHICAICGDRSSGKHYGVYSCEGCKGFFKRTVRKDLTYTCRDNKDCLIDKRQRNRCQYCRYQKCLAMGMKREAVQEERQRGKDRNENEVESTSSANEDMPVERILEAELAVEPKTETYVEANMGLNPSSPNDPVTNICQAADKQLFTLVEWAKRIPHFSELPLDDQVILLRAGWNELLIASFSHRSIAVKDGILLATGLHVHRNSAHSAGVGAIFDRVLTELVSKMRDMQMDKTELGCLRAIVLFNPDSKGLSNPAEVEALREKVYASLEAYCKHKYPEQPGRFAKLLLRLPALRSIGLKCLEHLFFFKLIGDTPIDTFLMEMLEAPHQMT
# Chain of Vitamin D3 receptor (Homo sapiens) (P11473 whole entry, looked up): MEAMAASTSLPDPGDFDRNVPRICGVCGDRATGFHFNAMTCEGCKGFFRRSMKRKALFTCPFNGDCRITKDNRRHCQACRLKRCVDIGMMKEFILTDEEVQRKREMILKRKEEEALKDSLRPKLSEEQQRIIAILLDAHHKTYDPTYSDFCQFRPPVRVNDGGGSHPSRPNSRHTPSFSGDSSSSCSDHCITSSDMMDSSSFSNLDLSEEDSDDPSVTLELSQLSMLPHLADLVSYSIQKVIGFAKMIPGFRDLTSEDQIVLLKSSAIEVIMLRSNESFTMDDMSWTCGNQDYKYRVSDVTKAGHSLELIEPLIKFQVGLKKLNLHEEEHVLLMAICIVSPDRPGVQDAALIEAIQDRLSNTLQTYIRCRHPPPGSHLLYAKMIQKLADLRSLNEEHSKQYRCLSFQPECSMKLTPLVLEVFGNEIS
# Chain of Nuclear receptor subfamily 1 group I member 2 (Rattus norvegicus) (Q9R1A7 whole entry, looked up): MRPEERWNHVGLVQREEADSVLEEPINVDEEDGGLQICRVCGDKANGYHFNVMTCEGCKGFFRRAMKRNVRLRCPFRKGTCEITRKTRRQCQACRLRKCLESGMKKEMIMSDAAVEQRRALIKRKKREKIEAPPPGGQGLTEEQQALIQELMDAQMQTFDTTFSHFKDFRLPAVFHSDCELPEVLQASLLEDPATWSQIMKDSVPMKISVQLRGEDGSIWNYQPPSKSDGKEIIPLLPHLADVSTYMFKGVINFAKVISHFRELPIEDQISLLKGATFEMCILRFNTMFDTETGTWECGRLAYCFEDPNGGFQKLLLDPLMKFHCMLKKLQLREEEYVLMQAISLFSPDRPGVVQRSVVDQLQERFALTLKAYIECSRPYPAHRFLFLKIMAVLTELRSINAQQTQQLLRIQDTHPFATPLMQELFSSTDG
# Chain of Peroxisome proliferator-activated receptor delta (Homo sapiens) (Q03181 whole entry, looked up): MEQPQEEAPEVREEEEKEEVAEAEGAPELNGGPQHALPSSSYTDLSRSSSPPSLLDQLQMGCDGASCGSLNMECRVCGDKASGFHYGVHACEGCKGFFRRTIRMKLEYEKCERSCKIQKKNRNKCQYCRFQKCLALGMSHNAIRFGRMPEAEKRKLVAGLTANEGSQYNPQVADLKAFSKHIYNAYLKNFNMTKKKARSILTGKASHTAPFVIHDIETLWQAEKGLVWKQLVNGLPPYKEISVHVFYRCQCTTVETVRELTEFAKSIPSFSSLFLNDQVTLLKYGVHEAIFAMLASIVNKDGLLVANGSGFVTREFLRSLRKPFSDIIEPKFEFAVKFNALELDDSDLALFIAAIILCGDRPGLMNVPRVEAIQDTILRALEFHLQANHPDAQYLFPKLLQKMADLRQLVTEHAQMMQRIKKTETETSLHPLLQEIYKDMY
# Chain of Peroxisome proliferator-activated receptor alpha (Homo sapiens) (Q07869 whole entry, looked up, the tested form may be a part): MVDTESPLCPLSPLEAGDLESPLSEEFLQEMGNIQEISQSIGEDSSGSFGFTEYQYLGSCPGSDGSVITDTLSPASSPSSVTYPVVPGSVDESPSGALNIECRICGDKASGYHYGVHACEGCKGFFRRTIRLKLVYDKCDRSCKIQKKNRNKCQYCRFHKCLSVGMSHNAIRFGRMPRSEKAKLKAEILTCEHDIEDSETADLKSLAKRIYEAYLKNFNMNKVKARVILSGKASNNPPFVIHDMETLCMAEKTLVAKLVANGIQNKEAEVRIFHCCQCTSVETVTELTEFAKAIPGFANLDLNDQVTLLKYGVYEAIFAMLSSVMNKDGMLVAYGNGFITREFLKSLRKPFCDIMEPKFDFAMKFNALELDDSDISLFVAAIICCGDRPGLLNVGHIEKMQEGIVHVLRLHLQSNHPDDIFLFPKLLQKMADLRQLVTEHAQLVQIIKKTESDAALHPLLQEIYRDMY
# Chain of Estrogen receptor (Homo sapiens) (P03372 whole entry, looked up): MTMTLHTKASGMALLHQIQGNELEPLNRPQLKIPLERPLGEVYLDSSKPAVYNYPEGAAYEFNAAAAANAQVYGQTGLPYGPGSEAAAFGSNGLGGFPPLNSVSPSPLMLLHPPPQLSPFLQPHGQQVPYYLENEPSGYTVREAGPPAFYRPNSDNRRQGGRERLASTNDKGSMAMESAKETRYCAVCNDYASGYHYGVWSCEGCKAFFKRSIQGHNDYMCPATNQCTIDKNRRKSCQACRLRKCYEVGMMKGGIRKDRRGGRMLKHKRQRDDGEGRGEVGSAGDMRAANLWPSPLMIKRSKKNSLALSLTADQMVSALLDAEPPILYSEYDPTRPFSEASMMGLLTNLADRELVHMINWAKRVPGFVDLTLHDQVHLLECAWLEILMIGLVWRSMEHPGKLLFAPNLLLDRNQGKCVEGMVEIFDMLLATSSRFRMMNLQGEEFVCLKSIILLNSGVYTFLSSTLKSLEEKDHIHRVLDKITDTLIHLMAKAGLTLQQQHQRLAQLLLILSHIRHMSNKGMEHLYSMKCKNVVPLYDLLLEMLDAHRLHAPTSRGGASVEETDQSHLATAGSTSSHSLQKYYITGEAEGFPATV
Structure (SMILES),Potency [1],Potency [2],max response [3] [%],Potency [4],outcome [5],max response [6] [%],Potency [7],max response [8] [%],max response [9],activation [10],activation [11],max response [12],max response [13],max response [14],outcome [15],activation [16],max response [17],Potency [18],Potency [17],Potency [13]
O=C(O)CCCCCCCCCCC(=O)O,inactive,inactive,18.9,inactive,inactive,0.198,inactive,2.61,7.09% (inactive),-0.986% (inactive),3.26% (inactive),-1.09% (inactive),-10.8% (inactive),0.83% (inactive),inactive,,,,,
CCCCN(CCCC)CCCC,inactive,inactive,31.3,inactive,,-9.25,inactive,-19.1,2.35% (inactive),-1.19% (inactive),-2.43% (inactive),3.75% (inactive),-10.1% (inactive),-4.71% (inactive),inactive,-3.01% (inactive),-5.72% (inactive),,,
CCCCOCCOCCOC(=O)CCCCC(=O)OCCOCCOCCCC,inactive,inactive,22.3,inactive,inactive,-9.1,inactive,-1.41,5.79% (inactive),-0.225% (inactive),-0.636% (inactive),3.34% (inactive),-4.73% (inactive),-6.4% (inactive),,,,inactive,,
N[C@@H]1[C@@H](O)[C@H](O)[C@@H](CO)O[C@H]1O,inactive,inactive,8.04,inactive,,-2.29,inactive,-16.6,6.05% (inactive),,2.2% (inactive),-1.62% (inactive),-8.29% (inactive),-3.38% (inactive),inactive,-3.01% (inactive),-11.9% (inactive),inactive,,
NNS(=O)(=O)c1ccc(Oc2ccc(S(=O)(=O)NN)cc2)cc1,inactive,0.447 µM (active),18.7,inactive,inactive,-6.27,inactive,-11.5,-7.05% (inactive),-1.01% (inactive),0.263% (inactive),-6% (inactive),0.11% (inactive),8.65% (inactive),inactive,-0.745% (inactive),-13.9% (inactive),inactive,,
OC1CCC(C2CCCCC2)CC1 (centres undefined),inactive,inactive,-39.9,inactive,inactive,-2.23,inactive,-5.21,6.85% (inactive),,-1.51% (inactive),-0.35% (inactive),-12.9% (inactive),-2.53% (inactive),inactive,3.92% (inactive),-10.1% (inactive),inactive,,
CCCCCC1CCC(=O)O1 (centres undefined),inactive,inactive,31.3,inactive,inactive,-5.36,inactive,-5.89,2.03% (inactive),-1.34% (inactive),,-1.42% (inactive),-7.91% (inactive),2.69% (inactive),inactive,0.985% (inactive),1.26% (inactive),inactive,,
CCCCOC(=O)/C=C\C(=O)OCCCC,inactive,inactive,,,,-15,inactive,-0.0728,8.44% (inactive),0.89% (inactive),0.228% (inactive),-0.617% (inactive),-1.23% (inactive),0.138% (inactive),inactive,5.06% (inactive),14% (inactive),inactive,,
O=C(Cl)c1cc(Cl)cc(Cl)c1,inactive,inactive,16,inactive,inactive,-4.35,inactive,3.33,-11.9% (inactive),-1.64% (inactive),2.73% (inactive),-3.03% (inactive),-4.86% (inactive),2.44% (inactive),inactive,-0.691% (inactive),-8.26% (inactive),inactive,,
Nc1c(N=Nc2ccc(S(=O)(=O)CCOS(=O)(=O)O)cc2)c(S(=O)(=O)O)cc2cc(S(=O)(=O)O)c(N=Nc3ccc(S(=O)(=O)CCOS(=O)(=O)O)cc3)c(O)c12,inactive,inactive,-15.1,inactive,inactive,-7.65,inactive,-13.3,-5.5% (inactive),1.61% (inactive),-7.65% (inactive),-8.75% (inactive),,-11.2% (inactive),inactive,-4.94% (inactive),,,35.5 µM (active),35.5 µM (active)
OCC(CO)(CO)COCC(CO)(CO)CO,inactive,inactive,,,inactive,-6.03,inactive,-4.98,-11.8% (inactive),-2.64% (inactive),3.82% (inactive),0.242% (inactive),-12.4% (inactive),3.21% (inactive),,-2.73% (inactive),3.18% (inactive),inactive,,
Cc1ccc(S(=O)(=O)N=C=O)cc1,inactive,inactive,5.8,inactive,inactive,15.4,inactive,-8.47,12.7% (inactive),-0.506% (inactive),-0.31% (inactive),-0.858% (inactive),-6.04% (inactive),-1.2% (inactive),inactive,-3.48% (inactive),-7.8% (inactive),inactive,,
CCCCC(CC)C(=O)OCCOCCOCCOC(=O)C(CC)CCCC (centres undefined),inactive,inactive,37.3,inactive,inactive,18.8,inactive,-5.42,-7.08% (inactive),-6.56% (inactive),,0.387% (inactive),-11.7% (inactive),4.7% (inactive),inactive,0.679% (inactive),1.57% (inactive),inactive,,
